Source: PubChem BioAssay AID1942 (Johns Hopkins Ion Channel Center, 2009)
Among all 2,400 compounds or so, about 580 (24%) were called active. A selection follows. Unmarked numbers belong to inactive results.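 The calls were made as follows: active = activity change at or above the mean plus 3 SD of buffer wells without dofetilide, per plate; inactive = the rest.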

molecular target: Potassium voltage-gated channel subfamily KQT member 2 (Rattus norvegicus) (UniProt O88943); test: rat KCNQ2 channel activation by compounds alone, confirmation, counter-screen for hERG block protector project, cell-based, CHO, FluxOR thallium flux (AID 1942); settings: CHO-KCNQ2 cells, FluxOR thallium flux fluorescence; at 10 µM; stronger effect = higher value;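 also: normalized value minus buffer-control mean plus three SD of buffer wells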
Sequence (O88943 whole entry, looked up): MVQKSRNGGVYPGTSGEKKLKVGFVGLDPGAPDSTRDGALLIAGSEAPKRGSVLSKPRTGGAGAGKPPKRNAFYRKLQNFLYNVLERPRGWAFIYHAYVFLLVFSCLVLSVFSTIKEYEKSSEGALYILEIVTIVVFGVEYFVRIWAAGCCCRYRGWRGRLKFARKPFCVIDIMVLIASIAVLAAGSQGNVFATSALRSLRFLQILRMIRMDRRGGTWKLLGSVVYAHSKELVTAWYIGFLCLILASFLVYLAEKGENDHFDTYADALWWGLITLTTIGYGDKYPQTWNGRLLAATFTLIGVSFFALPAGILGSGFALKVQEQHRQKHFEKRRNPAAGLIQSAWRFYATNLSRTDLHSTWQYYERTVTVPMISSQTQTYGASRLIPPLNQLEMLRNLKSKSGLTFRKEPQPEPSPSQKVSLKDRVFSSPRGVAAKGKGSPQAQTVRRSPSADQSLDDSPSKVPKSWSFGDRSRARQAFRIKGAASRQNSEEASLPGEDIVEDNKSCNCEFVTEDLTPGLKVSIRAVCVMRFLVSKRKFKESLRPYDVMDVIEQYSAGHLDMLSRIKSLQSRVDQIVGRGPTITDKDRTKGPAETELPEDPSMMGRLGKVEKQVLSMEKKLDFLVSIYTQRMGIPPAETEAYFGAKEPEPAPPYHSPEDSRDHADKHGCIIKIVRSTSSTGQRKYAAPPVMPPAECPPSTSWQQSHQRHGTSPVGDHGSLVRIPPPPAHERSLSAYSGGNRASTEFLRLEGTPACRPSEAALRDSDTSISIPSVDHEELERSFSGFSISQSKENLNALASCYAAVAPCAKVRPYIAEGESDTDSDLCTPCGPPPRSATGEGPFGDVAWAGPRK

SMILES	activity change, less the hit threshold
Cc1nn(-c2ccccc2)c(Cl)c1/C=C1\SC(=S)NC1=O	60.1% (active)
O=C(OCc1ccc(F)cc1)c1cc(S(=O)(=O)N2CCCCC2)ccc1N1CCOCC1	-12.7%
COCCCN1C(=O)C(=O)/C(=C(/O)c2ccc(S(=O)(=O)N3CCOCC3)cc2)C1c1ccc(F)cc1 (stereo unspecified)	-9.9%
O=C(NC(=S)N1CCCc2ccccc21)c1ccccc1	-7.9%
Cc1ccc(C)c(OCc2cc(C(=O)N3CCNC(=O)C3)no2)c1	-16%
COc1ccc(NC(=S)Nc2ccccn2)cc1	-16.1%
O=C(c1cccs1)N1CCN(C23CC4CC(CC(C4)C2)C3)CC1	-10.7%
COc1ccc(C(=O)CC(=O)C(=O)Nc2ccccc2)cc1	3.1% (active)
COc1ccccc1NC1=C(NC(C)=O)C(=O)c2ccccc2C1=O	14.4% (active)
O=C(COc1ccc(Cl)cc1Cl)NC(=S)Nc1ccccc1C(=O)O	-12.7%
O=C1c2nc3cc(-c4ccco4)[nH]n3c(=O)c2CN1Cc1ccccc1	-13.6%
Cc1ccc(-n2nc(C)c3c2OC(N)=C(C#N)C3c2ccoc2)cc1 (stereo unspecified)	-13.7%
Cc1nn(-c2ccccc2)c(C)c1S(=O)(=O)O	-13.9%
Cc1ccc(C(=O)CC(=O)c2cc(Cl)ccc2O)cc1	-19.3%
Oc1c(N=NC(=S)Nc2ccccc2F)c2ccccc2n1Cc1ccccc1Cl	-10%
S=C(NCCc1ccccc1)NCCN1CCOCC1	-16.4%
O=C(COC(=O)c1cnccn1)c1ccc(Cl)cc1	-17%
CC(Nc1ccc(F)cc1)=[N+](C)CCNS(=O)(=O)c1ccc(Cl)cc1	-10.9%
COC(=O)CC1C(=O)NCCN1C(=S)NC(=O)c1sc2ccccc2c1Cl (stereo unspecified)	-11.2%
O=C(Cc1ccccc1)Nn1c(-c2ccccc2)nc2ccccc2c1=O	29.9% (active)
O=c1c2ccccc2[nH]c(=S)n1CCC1=CCCCC1	18% (active)
CN1C(=O)CSc2ccc(NC(=O)N3CCc4ccccc43)cc21	-21.5%
Cc1nc2cc3sc(C)nc3cc2s1	-9.2%
Cc1cccc(C(=O)NC(=S)NNC(=O)COc2c(C)cccc2C)c1	-27.8%

SMILES	activity change, less the hit threshold
COc1cccc(CN=c2c([N+](=O)[O-])nn(-c3ccccc3C)n2O)c1	-19.6%
C=CCN(CC=C)C(=S)NC(=O)c1ccc(-c2ccccc2)cc1	21% (active)
Cc1cc(NC(=O)CSc2ccc3nnc(-c4cccs4)n3n2)no1	-20.2%
S=c1[nH]c2cc(-c3ccccc3)ccc2o1	86.2% (active)
O=S(=O)(Nc1ccc(O)c2ccccc12)c1ccc(F)cc1	-19.8%
COc1ccc(NC(=O)C(=O)NNC(=O)COc2ccc(Cl)cc2)c(OC)c1	15.6% (active)
O=C(NC(=S)N1CCN(c2ccc(C(F)(F)F)cc2[N+](=O)[O-])CC1)c1cccs1	15.6% (active)
O=C(CCNS(=O)(=O)c1ccc(Cl)cc1)OCC(=O)N1CCN(C(=O)c2ccco2)CC1	-17.9%
CCOc1cc(NC(=S)N2CCC(C(N)=O)CC2)c(C(=O)OC)cc1OCC	-11.5%
Cc1ccc(OCCC(=O)OC(C)C(=O)Nc2ccc(Cl)cn2)cc1 (stereo unspecified)	-8.9%
CC(C)N1CC(C(=O)Nc2ccc(Cl)c(Cl)c2)CC1=O (stereo unspecified)	-15.3%
CCOc1ccc2nc(N3C(=O)/C(=C/c4ccccc4)NC3=S)sc2c1	-26.6%
O=C(N=C1SC2CS(=O)(=O)CC2N1c1cccc(Cl)c1Cl)C1CCCO1 (stereo unspecified)	-21.2%
C=C(C)Cc1c(C)nc(-c2ccccc2)[nH]c1=O	-12.3%
CC1=C(C#N)C(Nc2cc(C)ccn2)(C(F)(F)F)C(=O)N1 (stereo unspecified)	-18.4%
CC(NC(=O)NC1CCCCC1)c1ccc2c(c1)OCO2 (stereo unspecified)	51% (active)
O=C(NC(=S)Nc1nc2ccccc2s1)c1ccco1	40.4% (active)
N#C/C(=C\c1ccc(-c2ccccc2Cl)o1)C(=O)Nc1nc2ccccc2s1	-10.9%
CC(Oc1ccc(Cl)cc1Cl)C(=O)NC(=S)N1CCc2ccccc21 (stereo unspecified)	24.1% (active)
CCOC(=O)C1=C(c2ccccc2)NC(=O)NC1c1ccc(O)c(Cl)c1 (stereo unspecified)	0.1% (active)
CSc1ccc(C2NN=C(c3ccccc3)S2)cc1 (stereo unspecified)	-15.8%
Cc1cc([N+](=O)[O-])nn1CC(=O)Nc1ccc(Cl)cn1	-1.2%
CS(=O)(=O)N1CCN(c2ccccc2NC(=O)Nc2cccc(Cl)c2)CC1	-24.2%
CCOC(=O)CN1N=C(/C=C/c2ccc(OC)cc2)CCC1=O	-17.3%

SMILES	activity change, less the hit threshold
O=c1c2cc(Br)ccc2nc(-c2cccc(Cl)c2)n1O	111% (active)
Cc1nonc1CN(C)C(=O)c1ccc(OC2CCN(Cc3ccccn3)CC2)cc1	-5.7%
COc1ccc(N2C(=O)/C(=C/c3cccs3)NC2=S)cc1	-15.1%
CN(Cc1ccccc1)C1CCN(Cc2ccccc2[N+](=O)[O-])CC1	-15.5%
CCOc1ccccc1CNC(=O)CNC(=O)c1cccs1	-20.9%
Cc1ccc2nc(-c3ccccn3)cc(C(=O)NC3CCN(C)CC3)c2c1	-23.8%
O=C(NC(=S)N1CCN(C/C=C/c2ccccc2)CC1)c1ccc(Cl)nc1	7.4% (active)
Cc1cc(C(=O)Nc2cccc3ccccc23)c(C)o1	-28.1%
CS(=O)(=O)Nc1cccc(-c2cn3ccccc3n2)c1	-6.5%
O=C1CC(O)(C(F)(F)F)Oc2c1ccc1ccccc21 (stereo unspecified)	28.3% (active)
COc1ccc(OC)c(NC(=O)C(=S)NC2CCCCC2)c1	-21.2%
CSC(=S)N/N=C/c1ccccc1	48% (active)
COc1cccc2sc(Nc3nnc(-c4cccs4)o3)nc12	53.9% (active)
CC(C)NC(=S)NNc1nc2ccccc2s1	-19.4%
Cc1ccc(/C=N/NC(=O)c2cc(C)oc2C)o1	-17.8%
CCCCCN(C(=O)CCC(=O)OC(C)C(=O)c1ccccc1)c1c(N)n(CCCC)c(=O)[nH]c1=O (stereo unspecified)	-10.3%
COc1ccc(COC(=O)C2CCN(S(=O)(=O)c3cccs3)CC2)cc1	-20.1%
CC(C)CCn1c(SCC(=O)NC2CC2)nc2cc(Cl)ccc2c1=O	-8.5%
C/C(N)=C(/C#N)C(=O)COC(=O)C1CCC(C(C)(C)C)CC1 (stereo unspecified)	-10%
CCC(C)c1ccccc1NC(=O)c1[nH]c(C)c(C(C)=O)c1C (stereo unspecified)	-22.3%
CN(CC(=O)Nc1ccc(Cl)cc1)C(=O)c1cccc(S(=O)(=O)NCc2ccccc2)c1	-17.3%
CCOc1ccccc1Nc1nc(-c2sc(C)nc2C)cs1	-22%
CSC1=C(C#N)C(CC(C)C)C2=C(CCCC2=O)N1 (stereo unspecified)	-12.3%
Cc1ccc(CNC(=O)C2=CCN(S(=O)(=O)c3ccc(C)cc3)CC2)cc1	-15.1%

SMILES	activity change, less the hit threshold
O=C(O)CCCN1C(=O)C2C3c4ccccc4C(c4ccccc43)[C@@H]2C1=O (stereo partly specified)	-24.6%
O=C(COc1ccccc1)NC(=S)N1CCc2ccccc21	2.7% (active)
Cc1cc2c(cc(C(=O)OC(C(=O)NCc3ccco3)C(C)C)n2C)o1 (stereo unspecified)	-16.3%
CCn1c(SCC(=O)NC(=O)NCc2ccco2)nc2sc(C)c(C)c2c1=O	19.7% (active)
C[n+]1ccccc1/C=C/c1ccc(C#N)cc1	-12.2%
Cc1ccc(CNC(=O)CCc2ccc(S(=O)(=O)NCC(C)C)cc2)cc1	-18.2%
Oc1ccc(N=Nc2ccccc2-c2nn[nH]n2)c(O)c1	-0.7%
Cc1ccc(-c2noc(CCC(=O)NC3CCCC3)n2)cc1	-9.6%
Cc1ccc(C(C)C)cc1OCC(=O)Nc1ccc(N2CCCCC2)cc1	-13.5%
O=c1[nH]c(=S)[nH]c2c1C(c1ccc(Br)cc1)c1c([nH]c(=S)[nH]c1=O)O2	-17.1%
Cc1nnc(NC(=O)CN2CCN(Cc3ccc(F)cc3Cl)CC2)s1	-27.8%
O=C(Nc1cc(Cl)ccc1O)C1CC(c2ccccc2Cl)=NO1 (stereo unspecified)	-19.1%
CCc1c(C)nc(SC)n(CC#N)c1=O	-14.4%
COc1ccc(C)cc1-n1nnnc1SCc1nc2ccccc2c(=O)[nH]1	-22%
CCOc1ccc(NC(=O)CSc2nc3nc(C)cc(C)n3n2)cc1	-14.8%
CCOC(=O)CSc1nnc(NC(=O)c2ccc3c(c2)OCO3)s1	-23.9%
CC(=O)c1n[nH]nc1NC(=O)c1ccccc1	-9.7%
O=C(NC(=S)N1CCc2ccccc21)c1ccc(Br)o1	19.1% (active)
O=C1c2ccccc2C(=O)N1Cc1nc2ccccc2c(=O)n1CCCn1ccnc1	-20.6%
O=C(Nc1nnc(-c2ccc3c(c2)CCCC3)o1)C1COc2ccccc2O1 (stereo unspecified)	4.3% (active)
CCOC(=O)C(=CNc1cc(C)nn1C(C)(C)C)C(=O)OCC	-8.9%
O=C(Nn1cnnc1)c1ccncc1	-10.9%
COc1ccc(CC(=O)Nc2ccc(-c3noc(-c4ccccc4OC)n3)cc2)cc1	-16.7%
O=C(COc1ccc([N+](=O)[O-])cc1)Nc1cccnc1	-27.2%
